“And” between values parts separate entries of the source, which are not always exact repeats. Equal entries are not always repeated. About 3,800 (1.2%) of roughly 330,000 compounds were called active. Cut-off read from the data, not from the text of the source: active = inhibition above about 15%; inconclusive = no clear call, values can overlap the other calls; inactive = below that. The full list was thinned out, with actives kept by preference. More than one record can exist for a structure, and the calls need not agree.
Target: NAD-dependent protein deacylase sirtuin-5, mitochondrial (Homo sapiens) (UniProt Q9NXA8)
Experiment: blockers of sirtuin-5 deacylase activity – biochemical, fluorescence imaging, single point, set 5, primary screen (AID 652115)
Conditions: Purified SirT5, succinyl-peptide AMC, trypsin-coupled fluorescence; at 15 µM; stronger effect = higher value

Sequence of NAD-dependent protein deacylase sirtuin-5, mitochondrial (Homo sapiens) (Q9NXA8 whole entry, looked up): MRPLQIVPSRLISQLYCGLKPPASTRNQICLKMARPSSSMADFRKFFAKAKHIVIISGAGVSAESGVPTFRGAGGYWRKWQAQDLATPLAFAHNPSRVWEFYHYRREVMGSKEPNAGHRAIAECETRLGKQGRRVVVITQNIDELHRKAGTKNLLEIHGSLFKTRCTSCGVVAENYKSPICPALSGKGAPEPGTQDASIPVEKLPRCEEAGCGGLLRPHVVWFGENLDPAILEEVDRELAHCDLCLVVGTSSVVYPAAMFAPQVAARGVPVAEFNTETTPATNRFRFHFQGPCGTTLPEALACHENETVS

| SMILES | inhibition |
| --- | --- |
| CCOc1ccccc1Nc1ccc(C(=O)O)cc1[N+](=O)[O-] | -0.287% (inactive) |
| C[C@H](O)C#Cc1ccc2c(c1)O[C@@H](CN(C)C(=O)C1CCCCC1)[C@H](C)CN([C@@H](C)CO)S2(=O)=O | 5.37% (inactive) |
| COc1ccc(NC(=O)N2C[C@H](O)COC[C@H]3O[C@@H](CC(=O)NC4Cc5ccccc5C4)CC[C@@H]32)cc1 | -1.07% (inactive) |
| COc1ccc(OC)c(-n2c(=S)[nH]c3cc(C(=O)N4CCCCC4)ccc3c2=O)c1 | -0.433% (inactive) |
| C[C@@H]1CN([C@H](C)CO)C(=O)c2cc(-c3cccc(F)c3)cnc2O[C@@H]1CN(C)C | 21.7% (active) |
| O=C(c1cccc(S(=O)(=O)N2CCCC2)c1)N(Cc1ccco1)C1CCS(=O)(=O)C1 (stereo unspecified) | 18.1% (active) |
| CO[C@H]1O[C@H](CO)[C@@H](OC(=O)Nc2ccccc2-c2ccccc2)[C@H](OC(=O)Nc2ccccc2)[C@H]1OC(=O)Nc1ccccc1 | 8.45% (inactive) |
| O=C(Nc1c(C(=O)N2CCCCC2)cnn1-c1ccccc1)c1ccco1 | 0.316% (inactive) |
| CC(C)CC#Cc1ccc2c(c1)O[C@@H](CN(C)C(=O)c1ccccc1F)[C@H](C)CN([C@H](C)CO)S2(=O)=O | 6.8% (inactive) |
| CCS(=O)(=O)N1CC(=O)N2[C@H](CO)[C@@H](c3ccc(C#Cc4cccc(F)c4)cc3)[C@@H]2C1 | -0.525% (inactive) |
| CN(Cc1ccccc1F)C[C@H]1[C@@H](c2ccccc2)[C@@H](CO)N1S(C)(=O)=O | 0.402% (inactive) |
| Cc1ccc(S(=O)(=O)N(C)C[C@@H]2Oc3ccc(NC(=O)Cc4cn(C)c5ccccc45)cc3C(=O)N([C@@H](C)CO)C[C@@H]2C)cc1 | 4.27% (inactive) |
| C[C@H](CO)N1C[C@H](C)[C@@H](CN(C)Cc2ccc(C(=O)O)cc2)Oc2ccc(NC(=O)Cn3cnnn3)cc2CC1=O | 0.832% (inactive) |
| O=C(C[C@@H]1C=C[C@@H](NC(=O)C2CC2)[C@H](CO)O1)NCCCN1CCOCC1 | 4.53% (inactive) |
| Cc1nn(CC(=O)Nc2ccc(F)cc2)c(=O)c2ccccc12 | -1.48% (inactive) |
| O=C(Nc1ccncc1)c1ccc(Cl)c([N+](=O)[O-])c1 | 31.2% (active) |
| OC[C@@H]1CN(Cc2cccs2)C[C@H](n2cnc3c(Nc4ccccc4)ncnc32)O1 | 19.4% (active) |
| C[C@@H]1CN([C@@H](C)CO)S(=O)(=O)c2ccc(C#Cc3ccc(F)cc3)cc2O[C@@H]1CN(C)CC1CC1 | 15.1% (active) |
| Cc1ccc(S(=O)(=O)N[C@H]2CC[C@@H](CC(=O)N3CCc4ccccc4C3)O[C@H]2CO)cc1 | -2.83% (inactive) |
| COc1ccc2c3c([nH]c2c1)[C@H](CO)N(C(=O)c1ccccc1)CC31CN(C(=O)Nc2cccc(F)c2)C1 | 1.05% (inactive) |
| CC=Cc1ccc2n(c1=O)C[C@@H]1[C@@H](CO)[C@H](C(=O)N3CCCCC3)[C@H]2N1C(=O)C1CCC1 (mixture of isomers) | -13.5% (inactive) |
| C[C@H]1CN([C@@H](C)CO)C(=O)c2cc(NC(=O)Nc3ccc4c(c3)OCO4)ccc2O[C@@H]1CN(C)CC1CCCCC1 | 6.87% (inactive) |
| Cc1noc(C)c1NC(=O)N(C)C[C@@H]1Oc2cc(Br)ccc2S(=O)(=O)N([C@@H](C)CO)C[C@H]1C | -3.62% (inactive) and 22.1% (active) |

| SMILES | inhibition |
| --- | --- |
| CCCNC(=O)Nc1ccc2c(c1)C(=O)N(C)C[C@H](OC)[C@H](C)CN(Cc1cccnc1)[C@@H](C)CO2 | 0.086% (inactive) |
| CCC(=O)Nc1ccc2c(c1)C(=O)N(C)C[C@@H](OC)[C@H](C)CN(Cc1cccnc1)[C@@H](C)CO2 | -0.588% (inactive) |
| CN(C)C(=O)c1ccc(-c2ccccc2[C@@H]2[C@@H](C#N)N(C(=O)C3CCCC3)[C@H]2CO)cc1 | -3.26% (inactive) |
| COc1ccc(S(=O)(=O)Nc2ccc3c(c2)C(=O)N([C@H](C)CO)C[C@@H](C)[C@@H](CN(C)Cc2ccccc2)O3)cc1 | 3.29% (inactive) |
| O=C(NCC[C@@H]1CC[C@H](NC(=O)C2CC2)[C@H](CO)O1)c1cnccn1 | 1.79% (inactive) |
| C[C@@H]1CN([C@H](C)CO)S(=O)(=O)c2ccc(C#C[C@@H](C)O)cc2O[C@@H]1CN(C)Cc1ccc(-c2ccccc2)cc1 | 27% (active) and 4.33% (inactive) and -0.184% (inactive) |
| COc1cccc(-c2ccc([C@H]3[C@H]4CN(C(=O)NC(C)C)CC(=O)N4[C@H]3CO)cc2)c1 | 1.38% (inactive) |
| O=C(C1CCCCC1)N1C[C@@H]2N[C@H](C1)C2c1ccc(-c2cccc(F)c2)cc1 (stereo partly specified) | 1.22% (inactive) and 3.71% (inactive) |
| C[C@@H]1CN([C@@H](C)CO)C(=O)c2cc(NS(C)(=O)=O)ccc2O[C@@H](C)CCCCO[C@@H]1CN(C)C(=O)c1ccccc1 | 0.623% (inactive) |
| COc1cccc(S(=O)(=O)N2C[C@@H](O)COC[C@@H]3O[C@H](CC(=O)N4CCN(C)CC4)CC[C@H]32)c1 | -10.1% (inactive) |
| O=C(O)CCCN1C(=O)C2C3c4ccccc4C(c4ccccc43)[C@@H]2C1=O (stereo partly specified) | -0.491% (inactive) |
| CNC(=O)C[C@@H]1CC[C@H]2[C@H](COc3ccc(NC(=O)c4cccc(OC)c4)cc3C(=O)N2C)O1 | 2.09% (inactive) |
| O=C(C[C@@H]1CC[C@H]2[C@@H](COC[C@@H](O)CN2S(=O)(=O)c2cccc(Cl)c2)O1)N1CCCCC1 | 1.52% (inactive) |
| Oc1c(Cl)cc(Cl)c(Cl)c1Cc1c(O)c(Cl)cc(Cl)c1Cl | 16% (active) |
| C[C@H](CO)N1C[C@H](C)[C@@H](CN(C)C)Oc2c(NC(=O)Nc3ccc(F)cc3)cccc2C1=O | -3.52% (inactive) |
| C[C@@H](NC(=O)C[C@H]1C[C@H]2c3cc(NC(=O)C4CCOCC4)ccc3O[C@H]2[C@@H](CO)O1)c1ccccc1 | -0.41% (inactive) |
| C[C@@H]1CN([C@H](C)CO)C(=O)c2c(c3ccccc3n2C)-c2ccccc2CO[C@H]1CN(C)Cc1ccc(F)cc1 | 8.7% (inactive) |
| CC(Oc1ccc(F)cc1F)C(=O)/C=C/N(C)C (stereo unspecified) | 38.2% (active) |
| COc1cccc(S(=O)(=O)N(C)C[C@@H]2Oc3cc(C4=CCCCC4)ccc3S(=O)(=O)N([C@H](C)CO)C[C@H]2C)c1 | 37.3% (active) |
| C[C@H]1CN([C@@H](C)CO)C(=O)c2cc(NC(=O)Cc3cn(C)c4ccccc34)ccc2O[C@H]1CN(C)Cc1ccc(Cl)c(Cl)c1 | 7.81% (inactive) |
| C[C@H](CO)N1C[C@H](C)[C@@H](CN(C)C(=O)c2ccncc2)Oc2cc(/C=C/c3ccccc3)ccc2S1(=O)=O | 0.659% (inactive) |
| CO[C@@H]1CN(C)C(=O)c2cc(NC(C)=O)ccc2OC[C@H](C)N(C(=O)CC2CC2)C[C@@H]1C | 0.181% (inactive) |
| CO[C@@H]1CN(C)C(=O)c2ccc(NC(=O)c3cccc(Oc4ccccc4)c3)cc2OC[C@H](C)NC[C@@H]1C | 0.913% (inactive) |
